According to PubChem BioAssay AID1159580 (chemical genetic matrix, 2015):
“And” between values parts separate entries of the source, which are not always exact repeats. Identical values can stand only once. The whole screen tested about 5,500 compounds, of which about 2,000 (36%) were called active. About 18% were inconclusive and are not listed. Cut-off read from the data, not from the text of the source: active = normalized growth mostly below about 0.91 (no sharp cut-off); inconclusive = no clear call, values can overlap the other calls; inactive = mostly above about 0.92. This is one part of the list.

Assay: chemical genetic growth profiling, strain panel (AID 1159580);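 note: tested at 20 µM; growth read once vehicle control cultures reached saturation at 30 °C; 1 = growth at the plate median or of vehicle wells; lower values mean less growth of the strain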
Settings: S. cerevisiae deletion strains, growth OD

Measured: normalized growth

CC(C)c1c(O)c(-c2cc3c(c(C(C)C)c2O)CCC2C(C)(C)CCC[C@]32C)cc2c1CCC1C(C)(C)CCC[C@]21C (stereo partly specified)
inactive: locus YAL013W, strain DEP1, active compounds read low 1.01 | locus YAL021C, strain ccr4, active compounds read low 0.987 | locus YAL026C, strain drs2, active compounds read low 0.988 | locus YAL030W, strain snc1, active compounds read low 0.996 | locus YBL061C, strain skt5, active compounds read low 0.991 | locus YBR009C, strain hhf1, active compounds read low 1.02 | locus YBR021W, strain FUR4, active compounds read low 1.03 | locus YBR023C, strain chs3, active compounds read low 0.992 | locus YBR171W, strain sec66, active compounds read low 0.976 | locus YBR229C, strain ROT2, active compounds read low 1.02 | locus YBR231C, strain swc5, active compounds read low 0.99 | locus YBR279W, strain paf1, active compounds read low 0.99 | locus YCL011C, strain gbp2, active compounds read low 0.983 | locus YCL016C, strain dcc1, active compounds read low 0.976 | locus YCL029C, strain bik1, active compounds read low 1.02 | locus YCL061C, strain MRC1, active compounds read low 0.982 | locus YCL069W, strain vba3, active compounds read low 0.998 | locus YCR088W, strain abp1, active compounds read low 1 | locus YDL005C, strain med2, active compounds read low 0.964 | locus YDL035C, strain GPR1, active compounds read low 1.02 | locus YDL040C, strain nat1, active compounds read low 0.991 | locus YDL074C, strain BRE1, active compounds read low 1.02 | locus YDL101C, strain DUN1, active compounds read low 1.01 | locus YDL134C, strain PPH21, active compounds read low 1.01 | locus YDL185W, strain tfp1, active compounds read low 1.04 | locus YDL192W, strain arf1, active compounds read low 1.03 | locus YDR001C, strain nth1, active compounds read low 0.984 | locus YDR069C, strain doa4, active compounds read low 0.982 | locus YDR101C, strain arx1, active compounds read low 1.01 | locus YDR137W, strain rgp1, active compounds read low 0.982 | locus YDR150W, strain NUM1, active compounds read low 1.02 | locus YDR159W, strain sac3, active compounds read low 0.986 | locus YDR162C, strain NBP2, active compounds read low 1.02 | locus YDR195W, strain ref2 0.938 | locus YDR297W, strain sur2, active compounds read low 0.985 | locus YDR318W, strain mcm21, active compounds read low 1.02 | locus YDR334W, strain swr1, active compounds read low 0.972 | locus YDR335W, strain msn5, active compounds read low 0.986 | locus YDR388W, active compounds read low 1.01 | locus YDR392W, strain spt3, active compounds read low 0.982 | locus YDR502C, strain sam2, active compounds read low 1.01 | locus YEL003W, strain gim4, active compounds read low 0.995 | locus YEL037C, strain rad23, active compounds read low 0.99 | locus YEL061C, strain CIN8 (second series), active compounds read low 0.993 | locus YEL061C, strain CIN8, active compounds read low 1.01 | locus YER015W, strain faa2, active compounds read low 0.985 | locus YER016W, strain bim1, active compounds read low 0.972 | locus YER110C, active compounds read low 1.02 | locus YER111C, strain swi4, active compounds read low 0.992 | locus YER155C, strain BEM2 (second series), active compounds read low 0.992 | locus YER155C, strain BEM2, active compounds read low 1.01 | locus YER167W, strain BCK2, active compounds read low 1.03 | locus YFR010W, strain ubp6, active compounds read low 1.01 | locus YGL078C, strain dbp3, active compounds read low 1.01 | locus YGL086W, strain mad1, active compounds read low 1.02 | locus YGL167C, strain pmr1, active compounds read low 0.993 | locus YGL173C, strain kem1, active compounds read low 0.972 | locus YGL227W, strain vid30, active compounds read low 0.982 | locus YGL240W, strain doc1, active compounds read low 0.988 | locus YGL248W, strain PDE1, active compounds read low 1.02 | locus YGL253W, strain hxk2, active compounds read low 0.985 | locus YGR078C, strain PAC10, active compounds read low 1.01 | locus YGR135W, strain pre9, active compounds read low 1.01 | locus YGR229C, strain SMI1, active compounds read low 1.01 | locus YGR252W, strain gcn5, active compounds read low 1.06 | locus YHR013C, strain ard1, active compounds read low 0.947 | locus YHR027C, strain rpn1, active compounds read low 0.985 | locus YHR030C, strain SLT2, active compounds read low 1.01 and 0.972 | locus YHR079C, strain IRE1 (second series), active compounds read low 1.01 | locus YHR079C, strain IRE1, active compounds read low 0.965 | locus YHR094C, strain hxt1, active compounds read low 1.02 | locus YHR129C, strain ARP1, active compounds read low 1 | locus YHR142W, strain chs7, active compounds read low 0.986 | locus YHR200W, strain rpn10, active compounds read low 1.02 | locus YIL066C, strain RNR3, active compounds read low 1.02 | locus YIL073C, strain SPO22, active compounds read low 1.08 | locus YIL125W, strain kgd1, active compounds read low 1.02 | locus YIR030C, strain dcg1, active compounds read low 1.01 | locus YJL092W, strain hpr5, active compounds read low 0.979 | locus YJL095W, strain BCK1 (second series), active compounds read low 0.997 | locus YJL095W, strain BCK1, active compounds read low 1.01 and 1 | locus YJL115W, strain asf1, active compounds read low 0.956 | locus YJL129C, strain trk1, active compounds read low 0.988 | locus YJL134W, strain LCB3, active compounds read low 1.01 | locus YJL154C, strain vps35, active compounds read low 0.985 | locus YJL164C, strain tpk1, active compounds read low 0.994 | locus YJL166W, strain qcr8, active compounds read low 0.997 | locus YJL168C, strain set2, active compounds read low 1.02 | locus YJL187C, strain SWE1 (second series), active compounds read low 1.01 | locus YJR043C, strain POL32, active compounds read low 1.03 | locus YJR066W, strain TOR1, active compounds read low 0.945
